The nature of assay [1]: optical density shifts of acrAB sulA E. coli – strain DRC41, OD650, 48 h, E. coli filamentation inducer project, primary screen (AID 1152).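 Further: E. coli MC1000 strain DRC41 lacking acrAB efflux pump and sulA.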 The conditions noted are these: higher = more signal, called active from +8 up or from −8 down.
A short description of assay [2]: probe aLefty1 binding on compound microarray – biochemical, small-molecule microarray, 635/667 nm fluorescence, primary screen (AID 1153).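 Further: score merges spot fluorescence with signal-to-noise ratio from the scanned slide images.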 The conditions noted are these: higher = more signal.
Assay [3] in a line: plasmodial surface anion channel blockers, osmotic lysis – cell-based, P. falciparum Indochina, OD700, 1 h, primary screen (AID 1154). Particulars: P. falciparum Indochina infected RBC osmotic lysis, higher = more signal, called active from +8 up or from −8 down.
Assay [4] is described as follows: plasmodial surface anion channel blockers, osmotic lysis – cell-based, P. falciparum Indochina, OD700, 2 h, primary screen (AID 1155).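 Further: lysis reports solute entry through the parasite surface anion channel PSAC.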 Particulars: P. falciparum Indochina infected erythrocytes, higher = more signal, called active from +8 up or from −8 down.
Assay [5] is described as follows: changes in parasitized red cell lysis, either direction – P. falciparum Indochina, OD700, 3 h, PSAC antagonist project, primary screen (AID 1156). The conditions noted are these: P. falciparum-infected erythrocytes, osmotic lysis, higher = more signal, called active from +8 up or from −8 down.
Assay [6] can be described thus: plasmodial surface anion channel blockers, osmotic lysis – cell-based, P. falciparum Indochina, OD700, 18 h, primary screen (AID 1157). The conditions noted are these: P. falciparum Indochina infected erythrocytes, osmotic lysis OD700, 18 h; higher = more signal, called active from +8 up or from −8 down.
Assay [7] can be described thus: S6 kinase pathway phospho-S6 level changes – cell-based, A549, cytoblot, luminescence, serum-stimulated, primary screen (AID 1158).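 Further: serum-stimulated A549 lung adenocarcinoma cells; signal is phosphorylated S6 detected by cytoblot immunostaining with HRP secondary.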 Particulars: 5 h, higher = more signal.
For assay [8], the target named is NADPH oxidase 2 (Homo sapiens) (UniProt P04839). Kind of assay: compounds shifting NOX2 Amplex Red fluorescence – cell-based, HEK293-NOX2, PMA-stimulated, NOX inhibitor project, primary screen (AID 1159). Further: test concentration not given here. The conditions noted are these: 45 min, higher = more signal, called active from +8 up or from −8 down.
In assay [9] the target is NADPH oxidase 4 (Homo sapiens) (UniProt Q9NPH5). Kind of assay: compounds shifting NOX4 Amplex Red fluorescence – cell-based, HEK293-NOX4, tetracycline-induced, NOX inhibitor project, primary screen (AID 1160). The conditions noted are these: HEK293-NOX4, Amplex Red H2O2 fluorescence, 45 min; higher = more signal, called active from +8 up or from −8 down.
Assay [10] deals with NADPH oxidase 5 (Homo sapiens) (UniProt Q96PH1). Kind of assay: compounds shifting NOX5 Amplex Red fluorescence – cell-based, HEK293-NOX5, NOX inhibitor project, primary screen (AID 1161). The conditions noted are these: HEK293-NOX5, ionomycin, 45 min, higher = more signal.
Assay [11] in a line: compound effects on lung adenocarcinoma cell viability – A549, calcein-AM fluorescence, 48 h, basal, profiling panel (AID 1162). Further: test concentration not given here. The conditions noted are these: higher = more signal.
Assay [12] can be described thus: compound effects on differentiated 3T3-L1 adipocyte viability – cell-based, 3T3-L1 adipocytes, calcein-AM fluorescence, 48 h, basal, profiling panel (AID 1163). Further: test concentration not given here. The conditions noted are these: 3T3-L1 adipocytes viability, higher = more signal.
A short description of assay [13]: compound effects on hepatocellular carcinoma cell viability – HepG2, calcein-AM fluorescence, 48 h, basal, profiling panel (AID 1164). Further: test concentration not given here. Particulars: higher = more signal.
A short description of assay [14]: compound effects on multiple myeloma cell viability – MM1S, calcein-AM fluorescence, 48 h, basal, profiling panel (AID 1165). Further: test concentration not given here. The conditions noted are these: higher = more signal.
Assay [15] is described as follows: calcein-AM signal in unstimulated myeloma cells – cell-based, calcein-AM fluorescence, 48 h, PK04 Diversity Set, profiling panel (AID 1166).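 Further: cells grown under basal conditions without added stimulus; test concentration not given here.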 The conditions noted are these: RPMI8226 myeloma viability, higher = more signal.
Assay [16] can be described thus: JC-1 mitochondrial signal, unstimulated HepG2 cells – cell-based, JC-1 fluorescence, 24 h, 100 nL compound, profiling panel (AID 1167). Further: test concentration not given here. Particulars: HepG2 mitochondrial potential, higher = more signal.
Assay [17] is described as follows: JC-1 mitochondrial signal, unstimulated adipocytes – cell-based, JC-1 fluorescence, 3T3-L1 adipocytes, 24 h, 100 nL compound, profiling panel (AID 1168). Further: test concentration not given here. Particulars: JC-1 mitochondrial fluorescence, higher = more signal, called active from +8 up or from −8 down.
The nature of assay [18]: JC-1 mitochondrial signal, unstimulated myeloma cells – cell-based, JC-1 fluorescence, RPMI8226, 24 h, 100 nL compound, profiling panel (AID 1169). Further: test concentration not given here. The conditions noted are these: JC-1 mitochondrial potential fluorescence, higher = more signal.
A short description of assay [19]: JC-1 mitochondrial signal, unstimulated MM1S myeloma – cell-based, JC-1 fluorescence, 24 h, 100 nL compound, profiling panel (AID 1170). Further: test concentration not given here. Particulars: MM1S mitochondrial potential, higher = more signal.
Assay [20] can be described thus: resazurin metabolic signal in A549 cells – cell-based, resazurin fluorescence, 24 h, PK04 Diversity Set, profiling panel (AID 1171). Further: test concentration not given here. Particulars: A549 viability, higher = more signal, called active from +8 up or from −8 down.

The source made the active and inactive calls.

NADPH oxidase 2 (Homo sapiens), sequence (P04839 whole entry, looked up): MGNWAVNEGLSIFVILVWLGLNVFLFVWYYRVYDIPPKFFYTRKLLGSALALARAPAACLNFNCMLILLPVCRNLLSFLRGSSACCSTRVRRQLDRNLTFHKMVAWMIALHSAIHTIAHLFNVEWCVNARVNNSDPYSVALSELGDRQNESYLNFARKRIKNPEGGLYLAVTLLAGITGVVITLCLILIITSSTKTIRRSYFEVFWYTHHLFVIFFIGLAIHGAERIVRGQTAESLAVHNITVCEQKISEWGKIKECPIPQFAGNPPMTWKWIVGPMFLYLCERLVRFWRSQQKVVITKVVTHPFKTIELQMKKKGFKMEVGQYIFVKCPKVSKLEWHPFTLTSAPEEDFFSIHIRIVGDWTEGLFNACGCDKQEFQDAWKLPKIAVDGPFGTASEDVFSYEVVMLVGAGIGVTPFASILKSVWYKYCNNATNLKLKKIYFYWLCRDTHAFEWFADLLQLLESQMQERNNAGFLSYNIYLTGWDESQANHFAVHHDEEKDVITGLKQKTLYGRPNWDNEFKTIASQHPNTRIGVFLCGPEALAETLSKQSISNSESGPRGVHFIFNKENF
NADPH oxidase 5 (Homo sapiens), sequence (Q96PH1 whole entry, looked up): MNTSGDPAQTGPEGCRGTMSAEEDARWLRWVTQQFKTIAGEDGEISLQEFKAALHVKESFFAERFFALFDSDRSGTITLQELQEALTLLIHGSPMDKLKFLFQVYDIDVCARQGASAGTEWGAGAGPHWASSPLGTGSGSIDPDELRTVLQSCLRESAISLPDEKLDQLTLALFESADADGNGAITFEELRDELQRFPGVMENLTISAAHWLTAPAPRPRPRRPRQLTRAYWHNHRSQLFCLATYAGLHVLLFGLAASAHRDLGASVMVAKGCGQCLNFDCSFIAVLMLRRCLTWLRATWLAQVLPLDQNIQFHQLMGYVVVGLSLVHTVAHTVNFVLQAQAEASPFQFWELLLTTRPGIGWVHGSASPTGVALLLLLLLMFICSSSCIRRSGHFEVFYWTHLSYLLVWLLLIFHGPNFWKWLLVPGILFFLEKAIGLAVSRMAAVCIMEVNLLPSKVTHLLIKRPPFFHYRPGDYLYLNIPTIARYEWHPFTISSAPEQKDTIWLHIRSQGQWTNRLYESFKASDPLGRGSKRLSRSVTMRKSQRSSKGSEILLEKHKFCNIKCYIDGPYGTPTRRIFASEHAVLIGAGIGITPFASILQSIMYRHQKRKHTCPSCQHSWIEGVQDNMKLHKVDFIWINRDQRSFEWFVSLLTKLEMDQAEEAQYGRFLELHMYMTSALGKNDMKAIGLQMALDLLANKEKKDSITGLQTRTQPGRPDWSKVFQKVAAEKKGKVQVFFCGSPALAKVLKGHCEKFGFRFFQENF
NADPH oxidase 4 (Homo sapiens), sequence (Q9NPH5 whole entry, looked up): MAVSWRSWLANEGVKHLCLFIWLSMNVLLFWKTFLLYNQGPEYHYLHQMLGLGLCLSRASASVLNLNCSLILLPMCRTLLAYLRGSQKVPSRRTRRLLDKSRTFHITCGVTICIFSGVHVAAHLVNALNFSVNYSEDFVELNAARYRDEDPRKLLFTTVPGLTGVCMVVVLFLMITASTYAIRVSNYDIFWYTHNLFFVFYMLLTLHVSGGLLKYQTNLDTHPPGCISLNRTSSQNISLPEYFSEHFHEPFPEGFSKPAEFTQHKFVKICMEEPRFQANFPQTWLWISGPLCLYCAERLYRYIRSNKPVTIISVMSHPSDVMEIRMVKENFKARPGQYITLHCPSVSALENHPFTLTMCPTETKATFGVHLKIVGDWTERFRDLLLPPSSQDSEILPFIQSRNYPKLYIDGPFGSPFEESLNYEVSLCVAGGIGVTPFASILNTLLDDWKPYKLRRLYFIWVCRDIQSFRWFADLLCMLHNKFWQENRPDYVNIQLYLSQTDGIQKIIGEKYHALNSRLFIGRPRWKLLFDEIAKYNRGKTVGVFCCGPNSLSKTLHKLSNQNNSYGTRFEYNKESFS

Turning to `O=C1C2C=CC(C(O)c3cccc(O)c3)N(Nc3ccccc3)C2C(=O)N1c1ccccc1` (stereo not given), the z-score is -1.09 (inactive) in assay [1]; 6.48 (inactive) in assay [3]; 0.214 (inactive) in assay [4]; 0.185 (inactive) in assay [5]; 0.115 (inactive) in assay [6]; 0.109 in assay [7]. Moreover, the z-score in assay [8] was -3.44 (inactive); in [9], -6.62 (inactive); in assay [10] it was -6.85; in assay [11], -0.671; in [12], -0.096; in [13], -1.22. The z-score in assay [14] is -0.109; in [15], -0.444; in assay [16], -2.04; in assay [17] it was 0.166 (inactive); in assay [18], -0.0193; in [19] it was -1.37. Also, the z-score in assay [20] is -0.224 (inactive). The same molecule yielded a composite z-score in assay [2] of 0.315.
For the molecule `Cc1ccc([C@H]2C(C(=O)O)=C[C@@H](C(C)(C)C)N2S(=O)(=O)c2ccc(C)cc2)cc1`, the z-score was -1.18 (inactive) in assay [1]; 0.212 (inactive) in assay [3]; 0.934 (inactive) in assay [4]; -0.627 (inactive) in assay [5]; 0.585 (inactive) in assay [6]; -0.213 in assay [7]. In addition, the z-score was 0.96 (inactive) in assay [8]; -2.84 (inactive) in [9]; -0.357 in assay [10]; -0.728 in assay [11]; -0.85 in assay [12]; -0.338 in [13]. Besides, the z-score in [14] was 0.0315; in assay [15], -0.4; in assay [16] it was -0.892; in [17], -0.38 (inactive); in assay [18], -0.0701; in assay [19] it was -1.19. For the same molecule, the z-score in [20] was -0.654 (inactive). In [2], this molecule yielded a composite z-score of 0.141.
As to `C=CCC(OC(C)=O)[C@@H]1[C@@H](N(Cc2ccc(-c3ccccc3)cc2)C(=O)Cc2ccc(F)cc2)c2cc(OCCCO)ccc2N1C(=O)Cc1ccc2ccccc2c1` (stereo not given in full), the z-score was 0.882 (inactive) in assay [1]; 1.84 (inactive) in assay [3]; 0.791 (inactive) in assay [4]; -0.205 (inactive) in assay [5]; 0.381 (inactive) in assay [6]; -0.199 in [7]. In addition, the z-score was 0.587 (inactive) in [8]; 0.512 (inactive) in assay [9]; 1.88 in assay [10]; 0.234 in [11]; -0.246 in assay [12]; 0.646 in assay [13]. The z-score is -0.177 in assay [14]; 0.0473 in assay [15]; 2.19 in assay [16]; -0.321 (inactive) in assay [17]; -0.909 in assay [18]; 0.89 in assay [19]. The z-score in assay [20] was 1.05 (inactive). In assay [2], this molecule registered a composite z-score of 0.0774.
As for `Cc1ccc(N2C(=O)c3ccccc3[C@](C)(C(=O)NCc3ccccc3)[C@@H]2c2ccc(CO)cc2)nc1`, the z-score in assay [1] is 0.465 (inactive); in assay [3] it was 2.01 (inactive); in assay [4], 0.161 (inactive); in assay [5], 0.385 (inactive); in assay [6], 0.305 (inactive); in assay [7], 0.389. For the same molecule, the z-score was 0.37 (inactive) in assay [8]; -1.75 (inactive) in [9]; -0.583 in assay [10]; 0.868 in assay [11]; 0.483 in assay [12]; 0.197 in assay [13]. Further, the z-score in assay [14] is -0.169; in assay [15] it was -1.46; in [16], 0.191; in assay [17], -0.834 (inactive); in [18], -0.494; in [19], 1.46. Moreover, the z-score in assay [20] was -0.0526 (inactive). The same molecule returned a composite z-score in assay [2] of 0.205.
`COc1ccc([Si](C)(C)[C@@H]2[C@@H](CC(=O)N3Cc4ccccc4C[C@H]3CO)O[C@]3(C(=O)N(Cc4ccc(N5CCC5=O)cc4)c4ccccc43)[C@H]2C)cc1`: the z-score is 0.238 (inactive) in assay [1]; 5.02 (inactive) in assay [3]; 1.31 (inactive) in [4]; 0.538 (inactive) in [5]; 1.14 (inactive) in assay [6]; 0.0933 in assay [7]. For the same molecule, the z-score is 0.669 (inactive) in assay [8]; 0.841 (inactive) in assay [9]; 2.36 in assay [10]; -0.167 in assay [11]; 0.233 in [12]; 0.437 in assay [13]. For the same molecule, the z-score in [14] was -0.0069; in assay [15] it was -1.76; in assay [16], 1.13; in [17], 1.37 (inactive); in [18], -0.553; in assay [19], -0.502. Moreover, in [20], the z-score is -0.61 (inactive). The molecule further showed a composite z-score in assay [2] of 0.0253.
As to `C=C(COC)C(=O)CC[C@H](OC(C)=O)c1ccc(OCCO)cc1`, the z-score in assay [1] was 1.5 (inactive); in assay [3], 4.92 (inactive); in assay [4], -1.68 (inactive); in assay [5], 1.91 (inactive); in assay [6], -1.85 (inactive); in assay [7] it was 0.534. The z-score is -2.84 (inactive) in assay [8]; -1.63 (inactive) in assay [9]; -2.22 in assay [10]; -0.522 in assay [11]; 1.72 in [12]; -0.974 in assay [13]. Further, the z-score in [14] is -2.6; in [15], -0.887; in assay [16] it was 0.692; in [17], -0.213 (inactive); in assay [18], -0.0964; in assay [19], 1.3. Also, the z-score in [20] is 0.0933 (inactive). The composite z-score in assay [2] is -0.0984.
`O=C1OCCC=C[C@H]2OC34C=CCN(c5ccc(Cl)cc5)C(=O)[C@H]3N(CCCCCCO)C(=O)[C@@H]4C12` (stereo not given in full): the z-score was 1.96 (inactive) in [1]; 0.769 (inactive) in assay [3]; 0.138 (inactive) in [4]; 1.13 (inactive) in assay [5]; 0.255 (inactive) in assay [6]; 0.551 in [7]. Moreover, the z-score is 1.47 (inactive) in [8]; 0.036 (inactive) in assay [9]; 2.61 in assay [10]; 1.26 in assay [11]; -0.043 in assay [12]; 1.21 in [13]. Besides, the z-score in assay [14] was 1.69; in assay [15], -1.1; in assay [16], 1; in [17] it was 0.335 (inactive); in [18] it was -0.0541; in assay [19] it was 1.34. Moreover, the z-score in assay [20] is 0.97 (inactive). The same molecule showed a composite z-score in assay [2] of -0.0292.
On to `COCCCNC(=O)[C@@]1(Sc2ccc(C)cc2)CC(=O)N(Cc2ccccc2Cl)[C@@H]1c1ccc(CO)cc1I`, for which the z-score in assay [1] is -0.192 (inactive); in [3], 3.44 (inactive); in [4] it was 0.325 (inactive); in assay [5], -0.575 (inactive); in [6], 0.181 (inactive); in [7], -0.487. The z-score in assay [8] was 1.52 (inactive); in [9], -1.12 (inactive); in assay [10], 2.08; in assay [11] it was 0.217; in assay [12], 0.0816; in assay [13] it was -0.115. The z-score is -1.88 in [14]; -2.32 in assay [15]; -0.51 in assay [16]; -0.695 (inactive) in assay [17]; -0.175 in assay [18]; -1.76 in [19]. Further, the z-score in [20] was -0.268 (inactive). For the same molecule, the composite z-score in [2] stood at 0.0004.
Consider `CC(C)(C)OC(=O)CC[C@]1(C(=O)N2CCCCC2)COC(c2ccc(OCCCO)cc2)=N1`, for which the z-score was 1.12 (inactive) in [1]; 22.2 (active) in [3]; 5.22 (inactive) in [4]; 1.11 (inactive) in assay [5]; 0.663 (inactive) in assay [6]; -0.515 in [7]. Further, the z-score in assay [8] was -2.59 (inactive); in [9] it was 0.0723 (inactive); in [10] it was -2.08; in assay [11] it was -0.34; in [12] it was 0.162; in assay [13], -0.614. Further, the z-score is -0.0601 in [14]; -0.225 in assay [15]; -0.696 in assay [16]; -0.378 (inactive) in assay [17]; -0.492 in assay [18]; -0.978 in assay [19]. The z-score in assay [20] was 2.58 (inactive). The molecule further displayed a composite z-score in [2] of -0.403.
